In PubChem BioAssay AID1159580 (chemical genetic matrix, 2015):
Among all 5,500 compounds or so, about 2,000 (36%) were called active. Inconclusive results (about 18%) are left out. Rule as the data show it: active = normalized growth mostly below about 0.91 (no sharp cut-off); inconclusive = no clear call, values can overlap the other calls; inactive = mostly above about 0.92. The list shows a part of the results.

Test: chemical genetic growth profiling, strain panel (AID 1159580);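 also: tested at 20 µM; growth read once vehicle control cultures reached saturation at 30 °C; 1 = growth at the plate median or of vehicle wells; lower values mean less growth of the strain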
Conditions: S. cerevisiae deletion strains, growth OD

Measured: normalized growth

C=C1C2=CC(=O)O[C@@H](c3ccoc3)[C@]2(C)CCC1[C@@]1(C)C=CC(=O)C(C)(C)[C@@H]1CC(=O)OC (stereo partly drawn)
inactive: locus YAL021C, strain ccr4, hits give low values 1.04 | locus YAL026C, strain drs2, hits give low values 0.996 | locus YAL030W, strain snc1, hits give low values 0.998 | locus YBL061C, strain skt5, hits give low values 0.999 | locus YBR009C, strain hhf1, hits give low values 1.02 | locus YBR021W, strain FUR4, hits give low values 0.989 | locus YBR023C, strain chs3, hits give low values 1.01 | locus YBR171W, strain sec66, hits give low values 0.983 | locus YBR229C, strain ROT2, hits give low values 1 | locus YBR231C, strain swc5, hits give low values 0.982 | locus YBR279W, strain paf1, hits give low values 1 | locus YCL011C, strain gbp2, hits give low values 1.01 | locus YCL016C, strain dcc1, hits give low values 1.04 | locus YCL029C, strain bik1, hits give low values 0.983 | locus YCL061C, strain MRC1, hits give low values 1.01 | locus YCL069W, strain vba3, hits give low values 0.984 | locus YCR088W, strain abp1, hits give low values 0.982 | locus YDL005C, strain med2, hits give low values 0.996 | locus YDL035C, strain GPR1, hits give low values 0.991 | locus YDL040C, strain nat1, hits give low values 0.999 | locus YDL074C, strain BRE1, hits give low values 1.02 | locus YDL101C, strain DUN1, hits give low values 1.01 | locus YDL185W, strain tfp1, hits give low values 0.988 | locus YDL192W, strain arf1, hits give low values 0.999 | locus YDR001C, strain nth1, hits give low values 0.994 | locus YDR069C, strain doa4, hits give low values 0.991 | locus YDR101C, strain arx1, hits give low values 0.958 | locus YDR137W, strain rgp1, hits give low values 0.999 | locus YDR150W, strain NUM1, hits give low values 1.01 | locus YDR159W, strain sac3, hits give low values 0.953 | locus YDR162C, strain NBP2, hits give low values 1 | locus YDR195W, strain ref2 0.95 | locus YDR297W, strain sur2, hits give low values 0.988 | locus YDR318W, strain mcm21, hits give low values 1.01 | locus YDR334W, strain swr1, hits give low values 0.982 | locus YDR335W, strain msn5, hits give low values 0.997 | locus YDR388W, hits give low values 1 | locus YDR392W, strain spt3, hits give low values 1.03 | locus YDR502C, strain sam2, hits give low values 0.988 | locus YEL003W, strain gim4, hits give low values 0.994 | locus YEL037C, strain rad23, hits give low values 1 | locus YEL061C, strain CIN8 (second series), hits give low values 0.978 | locus YER015W, strain faa2, hits give low values 1.01 | locus YER016W, strain bim1, hits give low values 0.985 | locus YER110C, hits give low values 0.997 | locus YER111C, strain swi4, hits give low values 0.986 | locus YER155C, strain BEM2 (second series), hits give low values 1.02 | locus YER155C, strain BEM2, hits give low values 0.982 | locus YER167W, strain BCK2, hits give low values 1 | locus YFR010W, strain ubp6, hits give low values 0.972 | locus YGL078C, strain dbp3, hits give low values 0.999 | locus YGL086W, strain mad1, hits give low values 0.999 | locus YGL167C, strain pmr1, hits give low values 1.01 | locus YGL173C, strain kem1, hits give low values 0.99 | locus YGL227W, strain vid30, hits give low values 0.992 | locus YGL240W, strain doc1, hits give low values 0.994 | locus YGL248W, strain PDE1, hits give low values 1.01 | locus YGL253W, strain hxk2, hits give low values 0.937 | locus YGR078C, strain PAC10, hits give low values 1.01 | locus YGR135W, strain pre9, hits give low values 1.01 | locus YGR252W, strain gcn5, hits give low values 0.976 | locus YHR013C, strain ard1, hits give low values 1.01 | locus YHR027C, strain rpn1, hits give low values 0.976 | locus YHR079C, strain IRE1 (second series), hits give low values 0.985 | locus YHR094C, strain hxt1, hits give low values 0.996 | locus YHR129C, strain ARP1, hits give low values 1.01 | locus YHR142W, strain chs7, hits give low values 1.01 | locus YHR200W, strain rpn10, hits give low values 1 | locus YIL066C, strain RNR3, hits give low values 1.01 | locus YIL073C, strain SPO22, hits give low values 1.02 | locus YIL125W, strain kgd1, hits give low values 0.995 | locus YIR030C, strain dcg1, hits give low values 1 | locus YJL092W, strain hpr5, hits give low values 0.984 | locus YJL095W, strain BCK1 (second series), hits give low values 0.986 | locus YJL095W, strain BCK1, hits give low values 1.02 | locus YJL115W, strain asf1, hits give low values 0.999 | locus YJL129C, strain trk1, hits give low values 0.99 | locus YJL134W, strain LCB3, hits give low values 0.997 | locus YJL154C, strain vps35, hits give low values 0.995 | locus YJL164C, strain tpk1, hits give low values 1.02 | locus YJL166W, strain qcr8, hits give low values 0.996 | locus YJL168C, strain set2, hits give low values 1 | locus YJL187C, strain SWE1 (second series), hits give low values 1.01 | locus YJL187C, strain SWE1, hits give low values 0.99 | locus YJR075W, strain HOC1, hits give low values 0.993 | locus YKL009W, strain mrt4, hits give low values 0.976 | locus YKL068W, hits give low values 0.997 | locus YKL085W, strain MDH1 (second series), hits give low values 0.992 | locus YKL085W, strain MDH1, hits give low values 0.992 | locus YKL160W, strain elf1, hits give low values 1.06 | locus YKR001C, strain vps1, hits give low values 0.998 | locus YKR026C, strain gcn3, hits give low values 0.976 | locus YKR091W, strain srl3, hits give low values 0.994 | locus YLL001W, strain dnm1, hits give low values 0.99 | locus YLL026W, hits give low values 0.989 | locus YLL041C, strain sdh2, hits give low values 0.987 | locus YLR027C, strain aat2, hits give low values 0.978 | locus YLR039C, strain RIC1, hits give low values 1.05 | locus YLR058C, strain SHM2, hits give low values 1.01 | locus YLR102C, strain apc9, hits give low values 1 | locus YLR221C, strain rsa3, hits give low values 0.987 | locus YLR258W, strain gsy2, hits give low values 1.02 | locus YLR262C, strain YPT6 (second series), hits give low values 0.997 | locus YLR262C, strain YPT6, hits give low values 1.08 | locus YLR268W, strain sec22, hits give low values 0.996 | locus YLR320W, strain mms22, hits give low values 1.01 | locus YLR342W, strain FKS1 (second series), hits give low values 1.01 | locus YLR342W, strain FKS1, hits give low values 0.995 | locus YLR357W, strain rsc2, hits give low values 1.03 | locus YLR370C, strain arc18, hits give low values 0.97 | locus YLR371W, strain rom2, hits give low values 0.998 | locus YLR384C, strain iki3, hits give low values 1 | locus YLR418C, strain cdc73, hits give low values 1.01 | locus YML016C, strain PPZ1, hits give low values 0.998 | locus YML032C, strain rad52, hits give low values 0.984 | locus YML120C, strain ndi1, hits give low values 1.02 | locus YML124C, strain tub3, hits give low values 0.997 | locus YMR058W, strain fet3, hits give low values 1 | locus YMR078C, strain ctf18, hits give low values 1 | locus YMR125W, strain sto1, hits give low values 1 | locus YMR129W, hits give low values 0.991 | locus YMR205C, strain PFK2, hits give low values 1.07 | locus YMR223W, strain ubp8, hits give low values 0.989 | locus YMR231W, strain pep5, hits give low values 0.973 | locus YMR307W, strain GAS1, hits give low values 1.03 | locus YNL067W, strain RPL9B, hits give low values 1 | locus YNL071W, strain lat1, hits give low values 0.996 | locus YNL209W, strain ssb2, hits give low values 1.03 | locus YNL233W, strain BNI4, hits give low values 1.01 | locus YNL248C, strain rpa49, hits give low values 0.966 | locus YNL250W, strain rad50, hits give low values 0.997 | locus YNL271C, strain bni1, hits give low values 0.995 | locus YNL298W, strain CLA4, hits give low values 0.988 | locus YNL307C, strain MCK1, hits give low values 1 | locus YNL322C, strain KRE1 (second series), hits give low values 0.995 | locus YNL322C, strain KRE1, hits give low values 0.995 | locus YNR049C, strain mso1, hits give low values 0.99 | locus YNR052C, strain pop2, hits give low values 1.01 | locus YOL012C, strain htz1 1.06 | locus YOL147C, strain pex11, hits give low values 0.996 | locus YOR001W, strain rrp6, hits give low values 0.947 | locus YOR061W, strain CKA2, hits give low values 0.994 | locus YOR069W, strain VPS5, hits give low values 1 | locus YOR070C, strain gyp1, hits give low values 1 | locus YOR080W, strain dia2, hits give low values 0.983 | locus YOR083W, strain WHI5, hits give low values 1.06 | locus YOR106W, strain vam3, hits give low values 1.03 | locus YOR136W, strain idh2, hits give low values 0.993 | locus YOR144C, strain elg1, hits give low values 0.995 | locus YOR184W, strain ser1, hits give low values 0.992 | locus YOR265W, strain rbl2, hits give low values 0.984 | locus YOR270C, strain vph1, hits give low values 0.991 | locus YOR290C, strain snf2, hits give low values 1.06 | locus YOR316C, strain cot1, hits give low values 0.95 | locus YPL051W, strain arl3, hits give low values 0.985 | locus YPL078C, strain atp4, hits give low values 1.05 | locus YPL106C, strain sse1, hits give low values 1.08 | locus YPL240C, strain hsp82, hits give low values 0.992 | locus YPR119W, strain clb2, hits give low values 1 | locus YPR141C, strain kar3, hits give low values 0.999 | locus YPR163C, strain tif3, hits give low values 0.991 | locus YPR167C, strain met16, hits give low values 0.992 | strain wtn01, hits give low values 0.978
